Bioassay records as filed in PubChem BioAssay.
ERAP1 HTS inh: blocks human ERAP1 aminopeptidase activity; 340,000 tested, 0.15% active; recombinant ERAP1, Leu-AMC fluorescence, 60 min; inhibition, % at 10.7 µM; AID 652197;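 active = mean replicate inhibition of at least 30%, or all replicates individually reaching that 30% level; inactive = mean below 30% and not every replicate reaching it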
PGC1a acetyl inh: PGC1a acetylation modulation, inhibitor mode; U2OS PGC1a acetylation, AlphaScreen anti-acetyl-lysine; with virally co-expressed GCN5 acetyltransferase; inhibition, % at 15.6 µM; 350,000 tested, 0.17% active;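 active = every replicate shows inhibition of at least 40%; inconclusive = mean inhibition at least 40% but some replicate below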
GSIS activator: GLuc luminescence reporter in INS-1E cells, primary screen for activators of glucose-dependent secretion of insulin; INS-1E GLuc reporter insulin secretion, 2-3 h; activation, % at 16.6 µM; 370,000 tested, 0.61% active;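 active = lowest replicate activation of at least 40%, so every replicate reaches that level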
CaV13 ICDI inh: Disruptors of the CACNA1D IQ motif to Ca2+-dependent inactivation inhibitor domain association, primary screening, Förster resonance energy transfer in intact living … | inhibition, % at 12.3 µM | HEK cells, CFP/YFP FRET ICDI-IQ, plate reader, 10 min; percent FRET-ratio fall versus neutral wells | 340,000 tested, 0.098% active;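 active = mean replicate inhibition of at least 30% and at least 1% of replicates passing that level; inconclusive = only one of the two criteria is met; inactive = neither criterion is met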
rRNA inh HTS: inhibits bacterial ribosomal RNA function over humanized ribosomes | E. coli WT GFP vs humanized-ribosome RFP mutants, fluorescence, 24 h; stronger effect = lower value; DMSO median 0, no signal -100 | GFP signal change (wild-type ribosome), % (concentration not given with the values) | 350,000 tested, 1.6% active;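 active = significant combined selectivity score with lowered wild-type GFP, culture density cut under 30%, mutant RFP and density less affected; inactive = any of these conditions unmet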
DENV2 CPE: DENV2-induced cell death inhibition | AID 651640 | 350,000 tested, 1.7% active | CPE inhibition, % at 9.99 µM | DENV2-infected cells, cytopathic effect rescue, plate reader; in the data active = CPE inhibition above about 20%, passing the limit was not always enough; inconclusive = no clear call, values can overlap the other calls; tested in BHK-21 cells
Hits are given with their value; - = inactive; ? = inconclusive; . = no result shown; ! = not confirmed by another sample. Hits are enriched below; roughly 3.2% of the tested compounds scored in any of these assays.

SMILES	ERAP1 HTS inh	PGC1a acetyl inh	GSIS activator	CaV13 ICDI inh	rRNA inh HTS	DENV2 CPE
O=C1N/C(=N\S(=O)(=O)Cc2ccccc2)S/C1=C/c1cccc([N+](=O)[O-])c1	-	-	-	-	-	-
O=C(c1ccc2c(c1)OCO2)N(c1ccccc1)C1C=CS(=O)(=O)C1 (stereo unspecified)	.	-	.	-	.	.
Cc1cc(C)c2nc(N3CCC(C(=O)N4CCCC4)CC3)sc2c1	-	-	-	-	-25	-
N#C/C(=N\Nc1ccc(S(=O)(=O)N2CCCCC2)cc1)C(N)=S	-	.	.	-	-32	?
CCN(CC)CCNc1ccc(CO)c2oc3cc(Cl)ccc3c(=O)c12	-	-	.	-	-	64
COc1ccc(C(=O)Nc2ccc3c(c2)OC[C@@H](C)N(C(C)=O)C[C@H](C)[C@H](OC)CN(C)C3=O)cc1	-	-	-	.	-	-
c1coc(-c2nc3ccccc3nc2-c2ccco2)c1	-	-	-	-	-28	-
CC(C)CCC(O)(CCC(C)C)C(=O)NN1CCCCC1	.	.	49.3	-	.	.
c1ccc(SCc2nc3ccccc3s2)nc1	-	-	-	-	-22.6	-
Cc1noc(C)c1NC(=O)N(C)C[C@H]1Oc2ccc(NS(C)(=O)=O)cc2CC(=O)N([C@H](C)CO)C[C@@H]1C	.	-	-	.	-	-
COc1ccc(NC(=O)N(C)C[C@H]2Oc3ccc(N(C)C)cc3C(=O)N([C@@H](C)CO)C[C@@H]2C)cc1	-	-	-	.	-	-
Cc1ccnc(NC(=O)c2cccc(NC(=O)Cc3ccccc3)c2)c1	-	-	-	-	-31.5	-
O=C(N[C@H]1CC[C@@H](CCNC(=O)C2CC2)O[C@H]1CO)c1ccncc1	-	-	-	.	-	-
O=C(C[C@@H]1CC[C@@H]2[C@H](COC[C@@H](O)CN2Cc2ccc(F)cc2)O1)NCCc1ccccc1	-	-	-	.	-	28.1
CCCNC(=O)Nc1ccc2c(c1)C(=O)N(C)C[C@H](OC)[C@H](C)CN(C)[C@@H](C)CO2	-	-	-	.	-	101
O=C(CC1CC1)Nc1ccc2c(c1)[C@@H]1C[C@H](CC(=O)NC3CCCC3)O[C@@H](CO)[C@@H]1O2	-	-	-	.	-	29!
Cc1ccc(S(=O)(=O)Nc2cccc3c2O[C@H](CN(C)Cc2ccc(C(=O)Nc4ccccc4N)cc2)[C@H](C)CN([C@H](C)CO)C3=O)cc1	-	-	-	.	-	21
O=[N+]([O-])c1c(C(Cl)Cl)nn(-c2ccccc2)c1N1CCCC1	-	-	-	-	-43	-
C[C@@H]1CN([C@@H](C)CO)C(=O)c2cccc(NS(=O)(=O)c3cccs3)c2O[C@H]1CN(C)CC1CCCCC1	-	.	-	.	-	34
C=C/C=C/[C@@H]1C(=C)CN2[C@H]1[C@H](Cc1ccccc1)OC(=O)C21CCCC1	-	-	.	.	.	-
c1nc(N2CCOCC2)c2c3c(sc2n1)CCCC3	-	-	41	-	-	.
CCCCCCCCN1C(=O)[C@@H](CC(=O)N2CCCC2)C[C@@]2(C(=O)OC)C1=C[C@H](C1CCCC1)O[C@@H]2C	-	.	112.0	-	-	-
O=C(c1ccccn1)N1CC(=O)N2[C@H](C1)[C@H](c1ccc(C#CCc3ccccc3)cc1)[C@@H]2CO	-	-	-	.	-	54.0
N#Cc1cccc(-c2ccc(C3[C@H]4CNC[C@@H]3N4Cc3ccc(F)cc3)cc2)c1 (stereo partly specified)	-	-	-	.	-	-
CC(=O)N1[C@@H]2Cn3c(ccc(-c4ccccc4)c3=O)[C@H]1[C@@H](C(=O)NC1Cc3ccccc3C1)[C@@H]2CO	.	.	-	.	-	.
SMILES	ERAP1 HTS inh	PGC1a acetyl inh	GSIS activator	CaV13 ICDI inh	rRNA inh HTS	DENV2 CPE
C=C(C)CSc1nc2c(c(=O)[nH]c(=O)n2C)n1CCC(C)C	.	-	55	-	-	-
COC(=O)[C@]12C[C@H](CC(=O)N3CCOCC3)C(=O)N(CCC3=CCCCC3)C1=C[C@H](C(C)(C)C)O[C@@H]2C	-	.	.	-	-	-
CCOC(=O)C1CCCN(Cc2ccccc2F)C1 (stereo unspecified)	.	-	-	-	.	.
C[C@H]1CN([C@@H](C)CO)C(=O)c2cc(NC(=O)CCN3CCOCC3)ccc2O[C@@H]1CN(C)C(=O)Nc1ccc(F)cc1	-	-	-	.	-	?
CCOc1ccc2nc(NC(=O)CSc3ccc(Cl)cc3)sc2c1	.	.	.	-	.	.
CC(=O)n1cc([C@@H]2C=C(C(=O)NCc3ccccc3)O[C@H](OCc3ccc(CO)cc3)C2)c2ccccc21	-	-	-	-	-	45!
C[C@@H]1CCCCO[C@H](CN(C)S(=O)(=O)c2cccs2)[C@@H](C)CN([C@@H](C)CO)C(=O)c2cc(NC(=O)c3ccccc3)ccc2O1	.	-	-	.	-	23
C[C@@H]1CN([C@H](C)CO)C(=O)Cc2cc(NC(=O)c3ccncc3)ccc2O[C@@H]1CN(C)C(=O)NC1CCCCC1	-	-	-	.	-	-
CN1C(=O)c2cc(NC(=O)c3cccc(F)c3)ccc2OC[C@@H]2O[C@H](CC(=O)NCC3CCCCC3)CC[C@H]21	-	-	-	.	-	-
O=C(C[C@@H]1CC[C@H](NC(=O)C2CCOCC2)[C@H](CO)O1)Nc1nccs1	-	-	-	.	-	-
Cc1noc(C)c1NC(=O)N[C@@H]1C=C[C@@H](CC(=O)NCCCN(C)C)O[C@H]1CO	-	-	-	.	-	-
CC(=O)NC(=S)NNC(=O)CCc1ccccc1	-	.	-	-	-24	-
CCOc1ccc(CCN2C(=S)N([C@@H](Cc3ccc(O)cc3)CN3CCC[C@@H]3CN3C(=S)NC[C@@H]3CC(C)C)C[C@@H]2CC(C)C)cc1	-	-	-	-	-	22
CCc1sc(N2[C@H](C#N)[C@H](c3ccccc3-c3ccccc3)[C@H]2CO)nc1C	-	-	-	.	-	76
CO[C@H]1CN(C)C(=O)c2cc(NC(=O)NC(C)C)ccc2OC[C@@H](C)N(Cc2ccc(-c3ccccn3)cc2)C[C@@H]1C	-	-	-	.	-	-
C/C=C/c1ccc([C@H]2[C@@H](CO)N(C(=O)C3CCCC3)C23CN(C(=O)NC(C)C)C3)cc1	-	-	-	.	-	-
O=c1cc(CSc2nnc(-c3ccccc3)o2)c2ccccc2[nH]1	-	-	-	-	-	76.4
